Results on six molecules are retold here after PubChem BioAssay (NCI).

What all share (experiment): NCI-60 one-dose screen, 48 h (100 = growth as untreated, 0 = no growth, -100 = all killed)
For one experiment, the system named is SR leukemia. As to conditions: 10 µM unless noted.
The test system of a further experiment is OVCAR-8 ovarian. The note with it: 10 µM unless noted.
The next experiment concerns OVCAR-5 ovarian. As to conditions: 10 µM unless noted.
The test system of another experiment is OVCAR-4 ovarian. The note with it: 10 µM unless noted.
In a further experiment the test system is SK-OV-3 ovarian. As to conditions: 10 µM unless noted.
The next experiment relates to IGROV1 ovarian. As to conditions: 10 µM unless noted.
Another experiment concerns OVCAR-3 ovarian. The note with it: 10 µM unless noted.
The subject of the next experiment is HS 578T breast. As to conditions: 10 µM.
The next experiment relates to NCI/ADR-RES ovarian. As to conditions: 10 µM unless noted.
The test system of the next experiment is T-47D breast. The note with it: 10 µM unless noted.
The test system of the next experiment is BT-549 breast. The note with it: 10 µM unless noted.
In the next experiment the test system is MDA-MB-435 melanoma. The note with it: 10 µM unless noted.
The next experiment has as its system SW-620 colon. The note with it: 10 µM unless noted.
The subject of the next experiment is MCF7 breast. The note with it: 10 µM unless noted.
Another experiment has as its system HCT-116 colon. The note with it: 10 µM unless noted.
For the next experiment, the system named is HCC-2998 colon. As to conditions: 10 µM unless noted.
The next experiment deals with KM12 colon. As to conditions: 10 µM unless noted.
The test system of the next experiment is RPMI-8226 leukemia. As to conditions: 10 µM unless noted.

Compounds without any hit were thinned out: in the full panel of roughly 83,000, 20% have a hit.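 Cells were grown in 96-well plates and exposed to the test compound at a single concentration for 48 hours; results are reported as percent growth, with values below 10 considered active.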 Unmarked numbers belong to inactive results. Calls of active or inactive are those of the source.

As for `COc1cc2c(cc1OCCCOc1cc3c(cc1OC)C(=O)N1CCC[C@H]1C=N3)C=CC(C)(C)O2`, the growth with SR leukemia is 25.8%; in the experiment on OVCAR-8 ovarian, 89.2%; with OVCAR-5 ovarian, 115%; in the experiment on OVCAR-4 ovarian, 110%; in the experiment on SK-OV-3 ovarian, 112%; in the experiment with IGROV1 ovarian it was 92.1%. Also, the growth was 109% in the experiment with OVCAR-3 ovarian; 45.7% in the experiment with HS 578T breast; 109% with NCI/ADR-RES ovarian; 62.6% in the experiment on T-47D breast; -0.137% (active) in the experiment on BT-549 breast; 101% in the experiment with MDA-MB-435 melanoma. Further, the growth with SW-620 colon was 18.1%; with MCF7 breast, 39.3%; in the experiment with HCT-116 colon it was 61%; in the experiment with HCC-2998 colon it was 100%; in the experiment on KM12 colon, 109%.
Take `O=C(Nc1ccccc1)C(CCCCN1C(=O)c2ccccc2C1=O)N1C(=O)c2ccccc2C1=O` (stereo not given): the growth with SR leukemia was 92.7%; in the experiment with RPMI-8226 leukemia it was 86.2%; with OVCAR-8 ovarian, 103%; in the experiment on OVCAR-4 ovarian it was 106%; with SK-OV-3 ovarian it was 107%; in the experiment on IGROV1 ovarian, 110%. In addition, the growth was 107% in the experiment on OVCAR-3 ovarian; 106% in the experiment on HS 578T breast; 98.6% in the experiment on NCI/ADR-RES ovarian; 105% in the experiment on T-47D breast; 104% with BT-549 breast; 108% in the experiment on MDA-MB-435 melanoma. In addition, the growth was 102% with SW-620 colon, 101% in the experiment on MCF7 breast, 107% in the experiment with HCT-116 colon and 100% with KM12 colon.
For `COc1ccc(C2C3=C(COC3=O)N(CCO)c3cc(OC)c(OC)cc32)cc1` (stereo not given), the growth was 93.1% with SR leukemia; 108% with OVCAR-8 ovarian; 104% in the experiment with OVCAR-5 ovarian; 105% with OVCAR-4 ovarian; 106% in the experiment on SK-OV-3 ovarian; 119% with IGROV1 ovarian. The growth was 109% with OVCAR-3 ovarian; 106% with HS 578T breast; 105% in the experiment with NCI/ADR-RES ovarian; 91.3% with T-47D breast; 100% in the experiment on BT-549 breast; 112% in the experiment on MDA-MB-435 melanoma. Besides, the growth is 101% with SW-620 colon, 103% in the experiment on MCF7 breast, 103% in the experiment with HCT-116 colon and 106% with KM12 colon.
For the molecule `COc1cc2nccc(Oc3ccc(NC(=O)C4(C(=O)Nc5ccc(F)cc5)CC4)cc3)c2cc1O`, the growth in the experiment on SR leukemia is 41.3%; with RPMI-8226 leukemia, 52.8%; in the experiment on OVCAR-8 ovarian it was 73.7%; in the experiment on OVCAR-4 ovarian, 37.1%; in the experiment on SK-OV-3 ovarian, 86.5%; with IGROV1 ovarian, 52.1%. For the same molecule, the growth in the experiment with OVCAR-3 ovarian was 78.7%; with HS 578T breast, 42.7%; in the experiment on T-47D breast, 55.3%; in the experiment with BT-549 breast it was 79.9%; in the experiment with MDA-MB-435 melanoma it was 52.6%; with MCF7 breast, 51.2%. The values for the growth in the experiment on HCC-2998 colon and in the experiment on KM12 colon were 79.3% and 22.5%, respectively.
For the molecule `COc1ccc(-c2nsc3c2NC(=O)CC3c2ccc3c(c2)OCO3)cc1` (stereo not given), the growth in the experiment with SR leukemia is -21.6% (active); with RPMI-8226 leukemia, 2.77% (active); with OVCAR-8 ovarian, 26.2%; in the experiment with OVCAR-4 ovarian it was 66.8%; in the experiment on SK-OV-3 ovarian it was 24.4%; in the experiment on IGROV1 ovarian, 19.7%. Also, the growth was -26.3% (active) in the experiment on OVCAR-3 ovarian; 17.6% in the experiment on HS 578T breast; 33.2% in the experiment with T-47D breast; 53.6% in the experiment with BT-549 breast; -38.5% (active) with MDA-MB-435 melanoma; 24.9% in the experiment on SW-620 colon. The growth with MCF7 breast was 22.7%; in the experiment with HCT-116 colon it was 28.6%; in the experiment with HCC-2998 colon, 39.4%; with KM12 colon it was 31.2%.
On to `C#CC[C@@H]1C[C@]2(C)[C@H]3CC[C@@H]4[C@H]5C(C(=C)C)CC[C@]5(C(=O)NCCCN5CCN(CCCN)CC5)CC[C@@]4(C)[C@]3(C)CC[C@H]2C(C)(C)[C@H]1OC(C)=O` (stereo not given in full), for which the growth with SR leukemia was -13.6% (active); in the experiment with RPMI-8226 leukemia, -48.5% (active); in the experiment with OVCAR-8 ovarian, -6.54% (active); with OVCAR-4 ovarian, -42.3% (active); in the experiment with SK-OV-3 ovarian it was 108%; in the experiment with IGROV1 ovarian, -46.7% (active). Further, the growth is -83% (active) with OVCAR-3 ovarian; 14.8% in the experiment with HS 578T breast; 38.8% with NCI/ADR-RES ovarian; 75.6% in the experiment with BT-549 breast; -73.3% (active) in the experiment with MDA-MB-435 melanoma; -79.4% (active) with SW-620 colon. Besides, the growth is -75.4% (active) with MCF7 breast, -95.3% (active) in the experiment on HCT-116 colon, -23.5% (active) with HCC-2998 colon and -74.6% (active) with KM12 colon.
